The whole screen tested about 330,000 compounds, of which about 1,900 (0.58%) were called active. Another 4% or so got no clear call; they are omitted. Not all results are given here. Entries with a potency or affinity are not part of this list. Values without a mark were called inactive. Rule as the data show it: inconclusive = inhibition above about 70% without an active follow-up result; inactive = below that.
Test: M. tuberculosis growth inhibition, HTS (AID 449762);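 also: bacterial growth assessed after seven days of incubation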
Conditions: M. tuberculosis H37Rv growth inhibition, 7H9 media; at 25 µM; active compounds read high

Structure (SMILES)	inhibition
Cc1cccc(NC(=O)CSc2cc(C)c(C#N)c3nc4ccccc4n23)c1	-1.23%
CCOC(=O)CSc1cc(C)c(C#N)c2nc3ccccc3n12	9.77%
COC(=O)C1=CO[C@@H](O[C@@H]2O[C@H](CO)[C@@H](O)[C@H](O)[C@H]2O)C2C1CC(O)O[C@H]2C (stereo partly specified)	-0.01%
COc1ccccc1-c1nnn(C/C(N)=N/O)n1	-5.65%
Cc1cc(C)c(NC(=O)CSc2nccn2C)c(C)c1	5.06%
COc1ccc(CNC(=O)c2sc3nc4c(c(C(F)(F)F)c3c2N)CCC4)cc1	0.35%
COc1ccc(CNC(=O)c2sc3nc4c(c(C(F)(F)F)c3c2N)CCC4)cc1OC	38.5%
CC(=O)NCCNC(=O)C1CCC(CNc2nc(=S)[nH]c3ccccc23)CC1 (stereo unspecified)	-6.34%
CC(C)(C)c1ccc(OCCNC(=O)c2ncn[nH]2)cc1	31.8%
COc1cccc(C=Nc2cc(C)cc(C)c2)c1O	4.13%
CCCCNC(=S)N/N=C/c1ccccc1F	31.4%
CCOc1cccc(C=NCCc2ccc(OC)c(OC)c2)c1O	-1.63%
CCOc1cccc(/C=N/NC(=S)Nc2ccccc2[N+](=O)[O-])c1O	0.56%
Cc1ccc([C@@H]2CC=C(C(=O)O)[C@H](c3ccc(F)cc3)N2S(=O)(=O)c2ccc(C)cc2)cc1	7.16%
O=C(O)C(c1ccccc1)N1CCCC1 (stereo unspecified)	-1.43%
Nc1ccccc1Sc1ccccc1[N+](=O)[O-]	-1.08%
Nc1ccccc1SC(C[N+](=O)[O-])c1ccccc1 (stereo unspecified)	10.3%
Cc1ccc(NC(=O)Cn2c3ccc(F)cc3c3nc4n(c(=O)c32)CCS4)cc1F	6.34%
CC(C)(C)c1csc(NC(=O)c2ccccc2O)n1	3.48%
CC(C)(C)c1csc(NC(=O)c2ccncc2)n1	6.43%
O=C(CN1CCN(c2ccccc2Cl)CC1)NC1CCCc2ccccc21 (stereo unspecified)	7.47%
O=C(CN1CCN(c2cccc(Cl)c2)CC1)NC1CCCc2ccccc21 (stereo unspecified)	11.3%
CN(CCNC(=O)C1CCCN(c2ncnc3c2nc2n3CCCCC2)C1)Cc1ccccc1 (stereo unspecified)	-0.58%

Structure (SMILES)	inhibition
CC1CCCN(C(=O)CN2C(=O)NC(C)(c3ccc4ccccc4c3)C2=O)C1 (stereo unspecified)	3.55%
C[C@H](CO)N1C[C@H](C)[C@@H](CN(C)Cc2ccc(-c3ccccc3)cc2)Oc2c(NS(=O)(=O)c3ccc(F)cc3)cccc2C1=O	-1.65%
C[C@]12CC[C@@H](O)CC1=CC(=O)C1C2CC[C@]2(C)C(=O)CCC12 (stereo partly specified)	3.17%
C[C@]12CC[C@H](O)CC1=CC(=O)C1C2CC[C@]2(C)C(=O)CCC12 (stereo partly specified)	-1.13%
NCCCn1cnc2ccccc21	9.6%
Cc1nonc1OC(C)CNc1ccc([N+](=O)[O-])cc1 (stereo unspecified)	8.67%
CN1CCN(c2nc(-c3ccco3)cc(C(F)(F)F)n2)CC1	7.69%
O=[N+]([O-])c1cnn(-c2nc(-c3ccco3)cc(C(F)(F)F)n2)c1	-2.2%
CCn1ncc(/C=N/O)c1C	-7.24%
CCOC(=O)C1(CCOc2ccccc2)CCN(Cc2cccc(OC)c2)CC1	8.09%
CCOC(=O)C1(CCOc2ccccc2)CCN(Cc2cccc(O)c2)CC1	3.57%
Cc1ccc(OCC(=O)N(C)CC(=O)Nc2ccc(F)c(F)c2F)cc1	4.12%
Cc1ccc(S(=O)(=O)N2CCN(C3CC4CCC3C4)CC2)cc1 (stereo unspecified)	-2.36%
O=C(CCNS(=O)(=O)c1ccccc1)N1CCN(C(c2ccccc2)c2ccccc2)CC1	4.06%
CCOc1ccc(-c2cc(CCCC(=O)NCCCOC)no2)cc1	-1.18%
CCOc1ccc(-c2cc(CCCC(=O)NCCc3ccccc3)no2)cc1	-2.4%
CCn1c2c(c3cc(OCC(C)C)ccc31)CCCC2=O	-1.76%
COc1ccc(NC(=O)CS(=O)(=O)c2cn(CC(=O)N3CCOCC3)c3ccccc23)cc1OC	-16%
Cc1ccc(SC2=C(Sc3ccc(C)cc3)C(=O)c3ccccc3C2=O)cc1	-5.39%
O=S1(=O)N=C(SCCO)c2ccccc21	8.5%
COc1cc(C(=O)OCC(=O)Nc2ccccc2C(=O)NC2CC2)c([N+](=O)[O-])cc1OC	-0.465%
COc1cccc(C2C(C#N)=C(N)OC(C(C)(C)C)=C2C#N)c1 (stereo unspecified)	-2.5%
COC(=O)c1c(NC(=S)Nc2ccc(C(=O)N3CCOCC3)cc2)sc2c1CCC2	-7.13%

Structure (SMILES)	inhibition
CN(C)CCNC(=O)c1ccc2c(=O)n(Cc3ccc(Cl)cc3)c(=S)[nH]c2c1	2.11%
O=C(NCCN1CCCC1)c1ccc(Cn2c(=S)[nH]c3ccc(Br)cc3c2=O)cc1	64.3%
C/C(=N/NC(=O)c1cc(C)[nH]n1)c1ccncc1	0.52%
CC1CCN(C(=O)C2CCCCN2S(=O)(=O)c2cccc([N+](=O)[O-])c2)CC1 (stereo unspecified)	0.51%
COC(=O)c1[nH]c2ccccc2c1NC(=O)C(C)N1CCN(C(=O)c2ccco2)CC1 (stereo unspecified)	-9.02%
CCOC(=O)c1sc(NC(=O)c2cc(-c3ccc(C)cc3)nc3ccccc23)c(C#N)c1C	1.87%
COc1cccc(NS(=O)(=O)c2c(C)n(C)c(=O)n(C)c2=O)c1	-4.03%
Cc1ccc(C)c(N2CCN(S(=O)(=O)c3ccc(-c4cc(C)no4)s3)CC2)c1	6.24%
Cc1nn(-c2ccc([N+](=O)[O-])cc2)c2c1C(c1cccc(Br)c1)N1C(=N2)C(=O)Nc2ccccc21 (stereo unspecified)	15.9%
Cc1nn(-c2ccc([N+](=O)[O-])cc2)c2c1C(c1ccc(OC(F)F)cc1)N1C(=N2)C(=O)Nc2ccccc21 (stereo unspecified)	65.4%
Cc1cc(C(=O)NCC(=O)OCC(=O)Nc2ccc(OC(F)F)cc2)ccc1[N+](=O)[O-]	-2.28%
CC(C)NC(=O)[C@@H]1CSC2c3ccccc3C(=O)N21 (stereo partly specified)	-1.97%
O=C(C[C@@H]1C/C=C\CCCC(=O)OC[C@@H]2CCCN2C1=O)N[C@H](CO)Cc1ccccc1	7.5%
Cc1cc(SCC(=O)NCCN2C(=O)CSC2=O)nc2c(C)cccc12	4.1%
Cc1cccc2c1-c1sc(C(=O)Nc3cccc([N+](=O)[O-])c3C)cc1CO2	-9.42%
Cc1cccc(NC(=O)c2cc3c(s2)-c2c(C)cccc2OC3)n1	0.14%
Cc1cccc(OCCCC(=O)Nc2nccs2)c1C	8.02%
O=C(c1sccc1-c1ccccc1)N1CCN(S(=O)(=O)c2ccccc2)CC1	-22.5%
COCCNc1nc(SCC(=O)N2CCN(c3ccccc3OC)CC2)nc2ccccc12	-10.5%
COc1ccc2c3n([n+]([O-])c2c1)CCN=C3c1ccc(C)cc1	17%
[O-][n+]1c2ccccc2c2n1CCN=C2c1ccc(Cl)cc1	0.84%
O=C(O)c1ccc(Cn2ccc3ccccc32)o1	2%
CC(=O)C1=C(C)NC(SCC(N)=O)=C(C#N)C1c1ccco1 (stereo unspecified)	-6.56%

Structure (SMILES)	inhibition
CC1=C(C(=O)Nc2ccccc2)C(c2ccco2)C(C#N)=C(SCC(=O)Nc2cccc(C)c2C)N1 (stereo unspecified)	-1.31%
CCOc1ccccc1NC(=O)CSC1=C(C#N)C(c2ccco2)C(C(=O)Nc2nc3ccccc3s2)=C(C)N1 (stereo unspecified)	49.6%
CC(=O)C1=C(C)NC(SCC(=O)c2ccc(Cl)cc2)=C(C#N)C1c1ccco1 (stereo unspecified)	2.1%
CCOc1ccccc1CN1CCN(CC2CC2)CC1CCO (stereo unspecified)	-1.16%
COCCCNC(=O)CC(NCCCOC)C(=O)O (stereo unspecified)	0.77%
COC(=O)c1ccc(NS(=O)(=O)N(C)C)cc1	-1.07%
Nc1c(N(CCC2=CCCCC2)C(=O)c2ccco2)c(=O)[nH]c(=O)n1Cc1ccccc1	9.03%
Cc1ccc(C(=O)N(CCC2=CCCCC2)c2c(N)n(Cc3ccccc3)c(=O)[nH]c2=O)o1	6.47%
CS(=O)(=O)c1ccc(Cl)c(NC(=O)COC(=O)CCN=C2NS(=O)(=O)c3ccccc32)c1	-3.06%
O=C(CCl)NN1C(=O)NC(c2ccccc2)(c2ccccc2)C1=O	2.88%
Cc1ccc(S(=O)(=O)NCC(=O)OCc2cc(=O)oc3cc(C)ccc23)cc1	-1.73%
O=C(NC(=S)Nc1ccc2[nH]c(=O)[nH]c2c1)c1ccccc1F	-4.55%
Clc1ccc2c(c1)C(OC1CN3CCC1CC3)c1ccccc1CS2 (stereo unspecified)	9.17%
Brc1ccc2c(c1)C(C1=NCCN1)c1ccccc1CS2 (stereo unspecified)	0.75%
CN(C)/N=C/c1c(O)ccc2ccccc12	27.8%
NC(=S)N/N=C/c1c(O)ccc2ccccc12	-0.33%
CCCN(CCC)C(=O)c1ccc2nc(-c3ccc(OC)c(OC)c3)c(-c3ccc(OC)c(OC)c3)nc2c1	-2.59%
CC1CCCN(C(=O)Cc2cccc3ccccc23)C1 (stereo unspecified)	7.05%
CCN(c1ccccc1)S(=O)(=O)c1cccc(C(=O)Nc2ccc(C)cn2)c1	-11.7%
COc1cccc(-c2cccc(NC(=O)C3CCN(C4CCOCC4)CC3)c2)c1	6.63%
Cc1ccc(/C=N/N2C(=O)C3C(C2=O)C2C=CC3C23CC3)o1 (stereo unspecified)	-4.61%
O=C1C2C(C(=O)N1/N=C/c1ccc(N3CCCCC3)o1)C1C=CC2C12CC2 (stereo unspecified)	6.38%

Source: PubChem BioAssay AID449762 (Southern Research Specialized Biocontainment Screening …, 2010)
